cytoskel mod: alters cytoskeleton assembly in HUVEC cells; HUVEC TNFa F-actin phalloidin imaging, high content; inhibition, % at 2 µM; hit rate 0.18% among 91,000;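 active = inhibition above the batch mean plus 3 SD and confirmed as a hit by visual image inspection, cut at about 30% in these data, passing the limit was not always enough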
CYP2C9 activ: CYP2C9 (human) activation. P11712. hit rate 1.4% among 96,000. recombinant CYP2C9, luciferin-H conversion, luminescence; stronger effect = higher value; factor 1 = untreated enzyme, 0 = blocked. activation factor at 5 µM. AID 1024;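 active = activation factor of 2 or more for CYP2C9 at a 5 µM dose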;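 also: 0 = sulfaphenazole-blocked wells and 1 = vehicle-only wells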
Target sequence (P11712 whole entry, looked up): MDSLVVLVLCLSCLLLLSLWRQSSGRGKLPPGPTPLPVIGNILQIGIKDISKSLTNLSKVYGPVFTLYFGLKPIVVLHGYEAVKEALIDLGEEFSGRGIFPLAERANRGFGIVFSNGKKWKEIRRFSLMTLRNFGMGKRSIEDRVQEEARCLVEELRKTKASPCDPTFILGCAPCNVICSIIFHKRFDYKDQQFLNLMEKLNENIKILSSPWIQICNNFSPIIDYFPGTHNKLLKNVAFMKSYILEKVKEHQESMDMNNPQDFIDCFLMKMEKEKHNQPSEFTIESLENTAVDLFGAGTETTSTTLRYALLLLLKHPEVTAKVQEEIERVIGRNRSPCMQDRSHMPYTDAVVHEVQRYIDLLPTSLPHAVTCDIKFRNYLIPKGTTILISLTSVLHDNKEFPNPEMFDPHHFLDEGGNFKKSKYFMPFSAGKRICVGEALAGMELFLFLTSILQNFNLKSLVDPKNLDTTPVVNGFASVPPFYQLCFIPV
CYP2C19 activ: activators of human cytochrome P450 2C19; P33261; recombinant CYP2C19, luciferin-H EGE luminescence; stronger effect = higher value; 0 = fully inhibited enzyme, 1 = untreated enzyme; activation factor at 5 µM; 96,000 tested, under 10 active;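 active = activation factor of at least 2 at 5 µM in the primary screen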;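 also: 0 = wells with 2.5 mM tranylcypromine and 1 = vehicle-only wells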
CYP2C9 inhib: human CYP2C9 inhibition. P11712. CYP2C9 Supersomes, luciferin-H conversion, luminescence. inhibition, % at 5 µM. hit rate 20% among 96,000. AID 777;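 active = blocking of liver enzyme CYP2C9 beyond about 50% at 5 µM, limit read from the data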
E-sel TNF inh: blocks E-selectin expression induced by TNF alpha | inhibition, % at 2 µM | hit rate 0.71% among 120,000 | AID 1246 | HUVEC TNFa-induced E-selectin immunofluorescence, high content;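 active = inhibition above the batch mean plus 3 SD, and confirmed as a hit on visual image review, cut at about 43% in these data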;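 also: 0% = TNF-stimulated DMSO wells and 100% = unstimulated control wells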
CYP2C19 inhib: inhibitors of human CYP2C19; CYP2C19 Supersomes, luciferin-H EGE luminescence, 30 min; inhibition, % at 5 µM; hit rate 21% among 96,000; AID 778;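 active = CYP2C19 inhibition above a set limit at 5 µM in the primary screen, cut at about 50% in these data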;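 also: plate controls were negative control wells for no effect and 2.5 mM tranylcypromine positive control for full effect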
* hit, by the source's call; . = not tested or not shown. This is a sample that favours compounds with a hit; in the whole collection about 22% have one here.

SMILES | cytoskel mod | CYP2C9 activ | CYP2C19 activ | CYP2C9 inhib | E-sel TNF inh | CYP2C19 inhib
CCNS(=O)(=O)c1cc(Br)ccc1OC | 15 | 1.8 | 0.7 | -76 | -5 | 30
COCCn1c(-c2cc(OC)c(OC)c(OC)c2)nc2oc3ccccc3c(=O)c2c1=O | . | 1.2 | 1.1 | -25 | . | -15
Cc1cc(Br)ccc1SCC(=O)OCC(=O)Nc1ccccc1C#N | . | . | . | . | -17 | .
COc1ccc(S(=O)(=O)N2CCN(C3CCCCCCC3)CC2)cc1 | . | 0.8 | 0.7 | 20 | -24 | 32
COc1ccc(CNc2ccc3c(c2)ncn3-c2ccccc2OC)cc1 | 15 | 0.5 | 0.5 | 54* | 5 | 52*
Fc1cccc(Cl)c1CNC(c1ccccc1)c1ccccc1 | -4 | 0.7 | 0.9 | 31 | -17 | 10
C=CCn1c(SCC(=O)Nc2cc3oc4ccccc4c3cc2OC)nnc1-c1cnccn1 | 6 | 0.1 | 0.2 | 95* | . | 75*
CC(=O)Nc1ccc(S(=O)(=O)N2CCSC2c2ccccc2)cc1 (stereo not given) | 9 | 0.7 | 0.4 | 31 | 31 | 59*
CC(C)(C)c1ccc(S(=O)(=O)NCCOCC(F)(F)C(F)F)cc1 | -18 | 2.4* | 0 | -141 | -11 | 97*
Cc1ccc(-c2noc(CCCN3C(=O)c4ccccc4C3=O)n2)cc1 | 11 | 0.7 | 1 | 33 | -3 | 4
Cc1ccc2c(c1)c1c(n2CC(O)CNC(C)(C)C)CCCC1 (stereo not given) | -22 | 1 | 0.7 | -1 | . | 28
COc1cccc(-n2cnc3cccc(N)c32)c1 | . | 2.3* | 0.6 | -125 | -2 | 37
C=CCNc1nc(N2CCCCC2)c(C#N)c2c1CN(Cc1ccccc1)CC2 | 28 | 0.1 | 0.4 | 90* | 10 | 62*
Cc1ccc(-c2noc(CSc3nnnn3C3CCCCC3)n2)cc1 | 17 | 0.7 | 0.8 | 32 | 37 | 21
C[n+]1cc[nH]c1SCC(=O)c1ccccc1 | 25 | 1.1 | 0.3 | -9 | -21 | 72*
COc1cc2c(cc1OC)-c1cc(N3CCCCCC3)nc(=O)n1CC2 | 1 | 0.7 | 1 | 31 | -3 | -2
O=S(=O)(NCc1ccc2c(c1)OCO2)c1ccc2oc3ccccc3c2c1 | -9 | . | . | . | 9 | .
CCCn1c(SCC(=O)Nc2cc(Cl)ccc2OC)n[nH]c1=O | 8 | 0.9 | 0.1 | 8 | -6 | 90*
c1ccc(C2Nc3ccccc3-c3nc4ccccc4n32)cc1 (stereo not given) | 2 | 0.3 | 0.5 | 71* | 9 | 47
CCNc1nc(NC(C)C)nc(OCCNS(=O)(=O)c2cc(C)ccc2C)n1 | -13 | 1.4 | 0.5 | -40 | -8 | 50
CC(C)C(=O)Nc1cccc(C(=O)Nc2nncs2)c1 | . | 0.7 | 0.9 | 32 | -26 | 7
O=C(c1cc2ccccc2oc1=O)N(Cc1ccco1)CC1CCCO1 (stereo not given) | 6 | 0.5 | 0.9 | 55* | -14 | 12
COCCn1c(SCC(=O)Nc2nnc(C)s2)nnc1-c1ccoc1C | . | . | . | . | 2 | .
c1ccc2[nH]c(SCc3ccc(-c4nnco4)cc3)nc2c1 | -2 | 0.1 | 0 | 95* | -6 | 99*
COc1ccc(C2C(C(=O)N3CCN(c4ccccc4)CC3)c3ccccc3C(=O)N2C)cc1OC (stereo not given) | 14 | 0.3 | 0.7 | 73* | -14 | 35
SMILES | cytoskel mod | CYP2C9 activ | CYP2C19 activ | CYP2C9 inhib | E-sel TNF inh | CYP2C19 inhib
CCOCCCn1c(SCC(=O)NC(C)C)nc2ccccc2c1=O | -2 | 0.5 | 0.5 | 45 | -36 | 45
CCN1C(=O)C(CC(=O)Nc2ccccc2)N(Cc2ccccn2)C1=S (stereo not given) | . | . | . | . | -9 | .
Cc1ccc(NC(=O)CC2C(=O)N(Cc3ccccc3)C(=S)N2NC(=O)c2ccccc2)c(C)c1 (stereo not given) | . | . | . | . | -12 | .
CCOC(=O)c1sc(C)c2c1NC(c1ccc(Cl)cc1)NC2=O (stereo not given) | 33 | 0.5 | 0.9 | 53* | -57 | 12
CCCCc1[nH]nc2c1C1(C(=O)N(CC)c3ccccc31)C(C#N)=C(N)O2 (stereo not given) | 45 | 1.1 | 1 | -10 | 15 | -3
COC(=O)C1=C(N)OC2=C(C(=O)CC(C)(C)C2)C1c1ccoc1 (stereo not given) | -24 | 0.5 | 0.5 | 55* | -24 | 47
COc1ccc(-c2noc(CCC(=O)Nc3cccc(C)c3)n2)cc1 | -6 | 0.9 | 0.7 | 13 | -6 | 31
CN(C(=O)c1ccncc1)c1nnc(-c2cccnc2)s1 | . | 0 | 0.1 | 100* | -48 | 93*
CCCCOC(=O)C1=C(C)Nc2ncnn2C1c1cc(OC)ccc1OC (stereo not given) | -9 | 0.4 | 0.8 | 58* | 0 | 24
O=C(Nc1ccc(Cl)cc1)N(C1=NCCC1)c1ccc(OC(F)F)cc1 | 8 | 0.4 | 0.7 | 61* | -5 | 26
COc1ccc(OC)c(S(N)(=O)=O)c1 | 6 | 1 | 0.9 | 2 | 9 | 13
COc1cccc(N2CCN(C(=S)NCc3ccco3)CC2)c1 | -11 | 0.3 | 0.5 | 68* | 42 | 53*

Source: PubChem
